In the library only some 6.5% were active in any assay of this set; here they are far more common.
FMDV antiviral – High Throughput Screening for Foot and Mouth Disease Virus Antivirals; Potency, µM (doses to about 57.9 µM), without a hit: top-dose activity change, negative = inhibition, actives largely listed as inhibitors; 1.2% of 410,000 active; FMDV antiviral cell-based qHTS; calls by dose curve; tested in HEK293T cells; note: read-out not given here; potency is the fitted concentration of half-maximal effect; nearly all actives have a fitted effect of over 45% in size
HCMV antiviral – qHTS Assay for inhibitors of the human cytomegalovirus (HCMV); HFF cells, HCMV-luciferase reporter, 72 h; stronger effect = lower value; activity change, negative = inhibition, % at 57.5 µM; 4.5% of 410,000 active; in the data active = activity change below about -60%; inconclusive = no clear call, values can overlap the other calls; inactive = above about -39%
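Two compound doses tested in HFFs infected with HCMV-luciferase, MOI 1 PFU/cell, 72 h at 37C. Lysate luminescence read with OneGlo; data normalized against buffer-only and 10uM Salinomycin inhibitor controls.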
MARV entry inh – qHTS for inhibitors of binding or entry into cells for Marburg Virus; Marburg virus pseudotyped entry inhibition, cell reporter; Potency, µM (series often up to 37.8 µM), inactives show at the top dose activity change, negative = inhibition, hits mostly inhibitors; 1.8% of 300,000 active; AID 540276, 2011; calls by dose curve; tested in HEK293 cells; note: potency is the fitted concentration of half-maximal effect
Lassa entry inh – qHTS for Inhibitors of binding or entry into cells for Lassa Virus; Potency, µM (highest dose often 37.9 µM), inactives show at the top dose activity change, negative = inhibition, usual class: inhibitors; Lassa virus pseudotype entry inhibition, cell reporter; 1.2% of 300,000 active; AID 540256, 2011; calls by dose curve; tested in HEK293 cells; note: potency is the fitted concentration of half-maximal effect; nearly all actives have a fitted effect of over 50% in size
Vaccinia mCherry – qHTS for Stage-Specific Inhibitors of Vaccinia Orthopoxvirus: mCherry Reporter Primary qHTS; AID 720579, 2013; 0.63% of 310,000 active; Vaccinia virus mCherry reporter infection, fluorescence; Potency, µM (series often up to 36.5 µM), for inactives: top-dose activity change, negative = inhibition, most hits filed as inhibitors; calls by dose curve; tested in A549 cells; note: potency is the fitted concentration of half-maximal effect; nearly all actives have a fitted effect of over 35% in size
Vaccinia Venus – qHTS for Stage-Specific Inhibitors of Vaccinia Orthopoxvirus: Venus Reporter Primary qHTS | Vaccinia virus Venus reporter expression, fluorescence | Potency, µM (series often up to 36.5 µM), inactives show top-dose activity change, negative = inhibition, actives largely listed as inhibitors | 0.46% of 330,000 active | AID 720580, 2013; calls by dose curve; tested in A549 cells; note: potency is the fitted concentration of half-maximal effect; nearly all actives have a fitted effect of over 30% in size
Active calls of the source: *; i = inactive; ? = inconclusive; . = not tested or not shown; + = active, no number; [ ] = remark or other dose. % is set by controls: 0 for no effect and ±100 for the full control effect.

SMILES	FMDV antiviral	HCMV antiviral	MARV entry inh	Lassa entry inh	Vaccinia mCherry	Vaccinia Venus
O=c1[nH]c2ccccc2n1C1CCN(C(CCc2ccccc2)c2nnnn2C2CCCCC2)CC1 (stereo not drawn)	28µM*	-91*	.	.	?	?
COc1cccc(/C(O)=C2\C(=O)C(=O)N(CCN(C)C)[C@@H]2c2ccc(Br)cc2)c1	.	.	0%[46.1 µM]	.	.	.
CC(C)(C)n1nnnc1C(CCc1ccccc1)N1CCC(n2c(=O)[nH]c3ccccc32)CC1 (stereo not drawn)	32µM*	-99*	.	.	-20%	-23%
Cc1c(C(=O)NC2CCCCC2)sc2ncnc(NCCN(C)C)c12	-19%	.	.	.	i	-19%
COC(=O)c1cc(CNC(=O)c2ccccc2OC)cc(NC(=O)c2ccccc2F)c1	32%	.	.	.	-21%	-11%
CC(C)(C)NC(=O)C(c1ccccc1)n1c(-c2ccccc2Br)nc2ccccc21 (stereo not drawn)	.	54	.	.	.	.
COc1cc(OC)c(CN2CCOc3ccc(CN4CCC(O)CC4)cc3C2)c(OC)c1	-12%	.	.	.	-17%	-4%
Cc1cccc(CNC(=O)c2ccc(N3Cc4ccccc4Oc4ncccc43)s2)c1	0%	-3	.	?	-4%	-8%
CCN(CC)CCNc1ncnc2c1[nH]c1ccc(OC)cc12	.	.	-3%	.	.	.
Fc1ccc(/C=C/c2nccc3ccccc23)cc1	.	.	.	.	?	-24%
Cn1nnnc1Sc1ncnc2scc(-c3ccc([N+](=O)[O-])cc3)c12	11µM*	-100*	.	.	.	.
Cc1ccc(C[n+]2ccccc2)cc1	-21%	-2	.	.	i	-26%
O=S(=O)(c1ccc(Cl)c(Cl)c1)c1snnc1-c1ccccc1	?	.	5µM*	7.1µM*	.	?
Oc1ccccc1Cn1c(-c2ccccc2O)nc2ccccc21	-13%	17	8%	-9%	.	.
O=C(c1ccc(-c2ccc([N+](=O)[O-])cc2)o1)N1CCCC(C(F)(F)F)C1 (stereo not drawn)	25%	-76*	-17%	-2%	-15%	-11%
CC(C)Oc1ccc(/C=N/NC(N)=S)cc1	22%	36	?	?	1.1µM*	1.6µM*
COc1ccc2oc3cc(C)[n+]([O-])c(-c4ccc(C)cc4)c3c2c1	25µM*	-93*	?	?	-11%	-21%
COc1ccc(COC(=O)N/N=C2/C[C@@H](O)[C@@H](O)[C@@H]3[C@@H]4C(=O)N(Cc5ccccc5)C(=O)[C@H]4CC[C@H]23)cc1	.	.	-25%[14.2 µM]	.	.	.
COc1cc(CN2CCN(c3cc(C)ccc3C)CC2)ccc1O	-29%	-73*	-1%	.	.	.
CCn1cc(C(=O)N[C@@H](CCSC)C(=O)NCCCN2CCOCC2)c(=O)c2cc3c(cc21)OCO3	2%	-15	.	.	.	.
O=C(NCC1(N2CCCCC2)CCCC1)c1cnn(-c2nccc(-c3cccs3)n2)c1C1CC1	-8%	.	.	.	-1%	10%
CSCCC(c1nnnn1Cc1ccccc1)N1CCC2(CC1)C(=O)NCN2c1ccccc1 (stereo not drawn)	-17%	-6	.	.	15%	-4%
Fc1ccc(N2Cc3ccccc3-n3nncc3C2)cc1	-12%	-104*	.	.	7%	-9%
C#CCN1C(=O)[C@]2(O[C@H](COc3ccccc3)CC3=CCCC32)c2c(Br)cccc21 (stereo partly drawn)	.	.	8%[14.2 µM]	.	.	.
COc1cccc(C2=NCCc3cc4c(cc32)OCO4)c1OC	-14%	-4	?	8%	-17%	-9%
SMILES	FMDV antiviral	HCMV antiviral	MARV entry inh	Lassa entry inh	Vaccinia mCherry	Vaccinia Venus
COc1cccc(CNC(=O)CCc2c(C)c3ccc(O)c(C)c3oc2=O)c1	-15%	-30	?	4%[46.1 µM]	2%[7.34 µM]	5%[7.34 µM]
Cc1ccc(C)c(-n2cc(-c3ccccc3)nc2SCC(=O)Nc2ccccc2)c1	-16%	-15	.	-8%[46.1 µM]	-8%	-11%
CC(=O)CSc1ncnc2scc(-c3ccc(F)cc3)c12	-2%	31	4%[46.1 µM]	-18%[46.1 µM]	i	-5%
Cc1ccc2nc(Cl)c3cc(C(=O)NCCCN4CCC(C)CC4)sc3c2c1	-13%	5	6%[46.1 µM]	?	-6%	-9%
CCn1cc(C(=O)N[C@@H](CCSC)C(=O)NCCN2CCOCC2)c(=O)c2cc3c(cc21)OCO3	13%	+	.	.	.	.
CC(C)CN1C(=O)/C(=C/c2cccs2)NC1=S	-8%	-63*	?	-7%	.	.
O=c1c(-c2cc(F)cc(F)c2)nc2cnc(N3CCNCC3)nc2n1-c1ccccc1	-22%	.	.	.	.	.
COc1ccc(COC(=O)NN=C2C[C@@H](O)[C@@H](O)[C@@H]3[C@H]4C(=O)N(Cc5ccccc5)C(=O)[C@@H]4CC[C@@H]23)cc1	.	.	-25%[14.2 µM]	4.4µM*	.	.
O=C(O)[C@H]1[C@H](CO)[C@H]2Cn3c(cccc3=O)[C@@H]1N2S(=O)(=O)c1ccccc1F	.	32	.	.	.	.
CSCCC(c1nnnn1C1CCCC1)N1CCC(n2c(=O)[nH]c3ccccc32)CC1 (stereo not drawn)	-23%	?	.	.	16%	4%
COc1ccc(Br)c2c1-c1nc(NC(=O)c3ccccc3SC)sc1C2	-23%	-63*	7%[46.1 µM]	-25%[46.1 µM]	-14%	-6%
CC1(O)CCN2C(=O)CCc3cccc1c32 (stereo not drawn)	-18%	-61*	.	.	.	.
Cc1c2cnn(-c3ccccc3)c(=O)c2c(C)n1CCCC(=O)Nc1ccc(F)cc1F	-20%	-8	-3%[46.1 µM]	1%[46.1 µM]	-1%	-11%
Cc1c(P(=S)(c2ccccc2)c2ccccc2)[n+]2ccccc2n1C/C=C/c1ccccc1	?	-99*	.	.	.	.
CCN(CC)S(=O)(=O)c1ccc(Cl)c(NC(=O)COC(=O)c2cccn2C)c1	13µM*	-38	?	-22%	?	-29%
CCOC(=O)C1CCCN(C(=O)c2cc3c(Cl)nc4ccccc4c3s2)C1 (stereo not drawn)	?	-77*	8%[46.1 µM]	9%[46.1 µM]	-11%	-15%
NC(=S)N/N=C/c1ncc(C(F)(F)F)cc1Cl	-16%	.	?	?	1.4µM*	-22%[7.34 µM]
COc1ccc(C2NCc3ccc4c(c3-n3cccc32)OCO4)cc1O (stereo not drawn)	-13%	.	0.63µM*	?	.	?
Cc1cc(OCCCn2c(CCNC(=O)C3CCCCC3)nc3ccccc32)ccc1Cl	-4%	-73*	?	-25%[46.1 µM]	-7%[7.34 µM]	-11%[7.34 µM]
COc1ccc(NC(=O)c2c(-c3ccccc3Cl)noc2C)c(OC)c1	-1%	-34	15µM*	?	i	-6%
